Laboratory results as given in PubChem BioAssay AID1159580 (chemical genetic matrix, 2015).
Where “and” joins values, the source holds several entries; their conditions need not be identical. Equal values may be shown once. The campaign covered roughly 5,500 compounds. About 2,000 (36%) were called active. Another 18% or so got no clear call; they are omitted. Cut-off read from the data, not from the text of the source: active = normalized growth mostly below about 0.91 (no sharp cut-off); inconclusive = no clear call, values can overlap the other calls; inactive = mostly above about 0.92. Some of the results follow.

Assay: chemical genetic growth profiling, strain panel (AID 1159580);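 note: tested at 20 µM; growth read once vehicle control cultures reached saturation at 30 °C; 1 = growth at the plate median or of vehicle wells; lower values mean less growth of the strain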
Settings: S. cerevisiae deletion strains, growth OD

Measured: normalized growth

CC1(C)CC[C@]2(C(=O)O)CC[C@]3(C)C(=CCC4[C@@]5(C)CC[C@@H](O)C(C)(C)C5CC[C@]43C)C2C1 (some centres undefined)
inactive: locus YAL021C, strain ccr4, hits give low values 1.02 | locus YAL026C, strain drs2, hits give low values 1.01 | locus YAL030W, strain snc1, hits give low values 1.03 | locus YBL061C, strain skt5, hits give low values 1.01 | locus YBR009C, strain hhf1, hits give low values 0.995 | locus YBR021W, strain FUR4, hits give low values 1.02 | locus YBR023C, strain chs3, hits give low values 1.01 | locus YBR171W, strain sec66, hits give low values 1.05 | locus YBR229C, strain ROT2, hits give low values 1.01 | locus YBR231C, strain swc5, hits give low values 1.02 | locus YBR279W, strain paf1, hits give low values 1.01 | locus YCL011C, strain gbp2, hits give low values 1.01 | locus YCL016C, strain dcc1, hits give low values 1.03 | locus YCL029C, strain bik1, hits give low values 1.01 | locus YCL069W, strain vba3, hits give low values 1.02 | locus YCR088W, strain abp1, hits give low values 1.01 | locus YDL005C, strain med2, hits give low values 1.03 | locus YDL035C, strain GPR1, hits give low values 1.01 | locus YDL040C, strain nat1, hits give low values 1.01 | locus YDL074C, strain BRE1, hits give low values 1.06 | locus YDL101C, strain DUN1, hits give low values 1.02 | locus YDL134C, strain PPH21, hits give low values 1.04 | locus YDL185W, strain tfp1, hits give low values 1.02 | locus YDR001C, strain nth1, hits give low values 1.01 | locus YDR069C, strain doa4, hits give low values 1.05 | locus YDR101C, strain arx1, hits give low values 0.991 | locus YDR137W, strain rgp1, hits give low values 1.07 | locus YDR150W, strain NUM1, hits give low values 1.01 | locus YDR159W, strain sac3, hits give low values 1.04 | locus YDR162C, strain NBP2, hits give low values 1.05 | locus YDR195W, strain ref2 0.987 | locus YDR297W, strain sur2, hits give low values 1 | locus YDR318W, strain mcm21, hits give low values 1.02 | locus YDR334W, strain swr1, hits give low values 1.03 | locus YDR335W, strain msn5, hits give low values 1.02 | locus YDR388W, hits give low values 1.02 | locus YDR392W, strain spt3, hits give low values 1.03 | locus YDR502C, strain sam2, hits give low values 1.02 | locus YEL003W, strain gim4, hits give low values 1.02 | locus YEL037C, strain rad23, hits give low values 1.01 | locus YEL061C, strain CIN8 (second series), hits give low values 1 | locus YER015W, strain faa2, hits give low values 1.01 | locus YER016W, strain bim1, hits give low values 1.03 | locus YER110C, hits give low values 1.02 | locus YER111C, strain swi4, hits give low values 1.01 | locus YER155C, strain BEM2 (second series), hits give low values 1.02 | locus YER155C, strain BEM2, hits give low values 1.01 | locus YER167W, strain BCK2, hits give low values 1.01 | locus YFR010W, strain ubp6, hits give low values 1.01 | locus YGL078C, strain dbp3, hits give low values 1.04 | locus YGL086W, strain mad1, hits give low values 1.03 | locus YGL167C, strain pmr1, hits give low values 1.03 | locus YGL173C, strain kem1, hits give low values 1.02 | locus YGL227W, strain vid30, hits give low values 1.01 | locus YGL240W, strain doc1, hits give low values 1.03 | locus YGL248W, strain PDE1, hits give low values 1.02 | locus YGL253W, strain hxk2, hits give low values 1.01 | locus YGR135W, strain pre9, hits give low values 1.02 | locus YGR229C, strain SMI1, hits give low values 1.05 | locus YGR252W, strain gcn5, hits give low values 0.944 | locus YHR013C, strain ard1, hits give low values 1.04 | locus YHR027C, strain rpn1, hits give low values 1.02 | locus YHR030C, strain SLT2, hits give low values 1.01 and 1.02 | locus YHR079C, strain IRE1 (second series), hits give low values 1.01 | locus YHR079C, strain IRE1, hits give low values 1.05 | locus YHR094C, strain hxt1, hits give low values 1.01 | locus YHR129C, strain ARP1, hits give low values 1.01 | locus YHR142W, strain chs7, hits give low values 1.02 | locus YHR200W, strain rpn10, hits give low values 1.01 | locus YIL066C, strain RNR3, hits give low values 1.03 | locus YIL073C, strain SPO22, hits give low values 1.05 | locus YIL125W, strain kgd1, hits give low values 1.01 | locus YJL092W, strain hpr5, hits give low values 1.02 | locus YJL095W, strain BCK1 (second series), hits give low values 1.03 | locus YJL095W, strain BCK1, hits give low values 1.05 and 1.02 | locus YJL115W, strain asf1, hits give low values 1.01 | locus YJL129C, strain trk1, hits give low values 1.04 | locus YJL134W, strain LCB3, hits give low values 1.01 | locus YJL154C, strain vps35, hits give low values 1.01 | locus YJL164C, strain tpk1, hits give low values 1.02 | locus YJL166W, strain qcr8, hits give low values 1.02 | locus YJL168C, strain set2, hits give low values 1.02 | locus YJL187C, strain SWE1 (second series), hits give low values 1.04 | locus YJR043C, strain POL32, hits give low values 1
